{"source": "ChEMBL document CHEMBL4513216", "about": "“Probing the Open Global Health Chemical Diversity Library for Multistage-Active Starting Points for Next-Generation Antimalarials” (ACS Infect Dis, 2020)", "note": "The whole screen tested about 69,000 compounds, of which about 8,600 (12%) showed an effect of 50% or more. For the sample, strong results were picked, then their nearest neighbours and some compounds at random."}
{"tested_on": "Plasmodium berghei", "test": "Screen against P. berghei liver stage (PbLuc), transformed with Luciferase, at 10uM", "type": "functional, HepG2", "details": "tested at 10 uM", "units": {"INHIBITION": "%"}}
{"smiles": "O=S(=O)(NCc1cccnc1OC1CCCC1)N1CCOCC1", "INHIBITION": 16.3}
{"smiles": "CS(=O)(=O)N1C[C@H]2CC[C@@H](C1)N(CCC(=O)NCc1ccccc1F)C2", "INHIBITION": -7.02}
{"smiles": "O=C(c1ccco1)N1CCCC2(CN(Cc3ccoc3)CCO2)C1", "note": "(centres undefined)", "INHIBITION": -8.25}
{"smiles": "CC(c1cccc(Cl)c1)N(C)CCS(=O)(=O)CCC(N)=O", "note": "(centres undefined)", "INHIBITION": 37.8}
{"smiles": "O=C1CC2(CCN(C(=O)c3ccncc3)CC2)Oc2c(Cl)cc(Cl)cc21", "INHIBITION": -29}
{"smiles": "O=C(C1CCCCC1)N1CCC(c2n[nH]c3nccnc23)CC1", "INHIBITION": 44.1}
{"smiles": "Cc1ccccc1NC(=O)Nc1c[nH]c(=O)[nH]c1=O", "INHIBITION": 35.7}
{"smiles": "Cc1ncc2c(n1)CN(CC(=O)Nc1nccs1)CC2", "INHIBITION": 1.78}
{"smiles": "COc1ccc2c3c1CN(S(C)(=O)=O)CC3=CC(C)(C)CO2", "INHIBITION": 29.8}
{"smiles": "Cc1nc(C)n(CC2CCCN2CC(=O)N(C)Cc2ccc(C)o2)n1", "note": "(centres undefined)", "INHIBITION": 74.2}
{"smiles": "O=C(Nc1ccc(F)cc1)N1CCC2(CCC(=O)N(C3CC3)C2)CC1", "INHIBITION": 31.6}
{"smiles": "CCOC1CCC2(CCN(C(=O)c3c[nH]cn3)CC2)c2ccccc21", "note": "(centres undefined)", "INHIBITION": 51.4}
{"smiles": "CCOC(=O)N1CCC2(CC1)N=C(CCC(C)C)NC2=O", "INHIBITION": -65}
{"smiles": "CCc1cccc(N2CCC(NC(=O)C3CCOCC3)CC2)c1", "INHIBITION": 21.5}
{"smiles": "O=C(NCc1nncn1C1CCCCC1)C1CNCCO1", "note": "(centres undefined)", "INHIBITION": 33.4}
{"smiles": "Cc1nn(C)c2cn(CC(=O)N3CCN(c4ccccn4)CC3)nc12", "INHIBITION": 30}
{"smiles": "Cc1nc(CNc2cccc(Cl)c2Cl)cs1", "INHIBITION": 50}
{"smiles": "Cc1ccc(CC2COCCN(S(C)(=O)=O)C2)nc1", "note": "(centres undefined)", "INHIBITION": -24.4}
{"smiles": "CCOCC1CN(C(=O)c2cnoc2C)Cc2cn(CC3CC3)nc21", "note": "(centres undefined)", "INHIBITION": -50.8}
{"smiles": "CC(=O)Nc1cccc(OCCNC(=O)N(C)Cc2ccccc2)c1", "INHIBITION": 80.8}
{"smiles": "CCN(CC)c1ccc(C(=O)N2CCC(c3nc(C)no3)CC2)cn1", "INHIBITION": 30.25}
{"smiles": "COCC(=O)N1CCC(c2cc(-c3ccc(OC)cc3)n[nH]2)C1", "note": "(centres undefined)", "INHIBITION": -50.3}
{"smiles": "Cc1nc(-c2cnn(C)c2)nc2c1CN(C(=O)c1cccnc1)CC2", "INHIBITION": -4.99}
{"smiles": "O=C(CN1CCOC(Cn2cccn2)C1)Nc1nncs1", "note": "(centres undefined)", "INHIBITION": 41.2}
{"smiles": "NC(C(=O)N1CCSc2ccccc2C1)c1ccccc1", "note": "(centres undefined)", "INHIBITION": -22.1}
{"smiles": "CC(=O)Nc1nccn1Cc1ccccc1Cl", "INHIBITION": 50.5}
{"smiles": "Cc1cnc(N2CCC3(CCC(C(=O)NC(C)C)C3)CC2)nc1", "note": "(centres undefined)", "INHIBITION": 11.3}
{"smiles": "Cc1cc2nc(C(C)C)cc(N(C)CC3CCN(C(C)C)C3)n2n1", "note": "(centres undefined)", "INHIBITION": 27.6}
{"smiles": "CN1C(=O)c2ccc(C(=O)N(Cc3cnn(C)c3)C3CC3)cc2C1=O", "INHIBITION": 23.8}
{"smiles": "CCO[C@H]1C[C@@H](O)C12CCN(C1Cc3ccccc3C1)CC2", "INHIBITION": 50.3}
{"smiles": "O=C(c1cccc2cccnc12)N1CC[C@@]2(CCCO2)[C@@H](O)C1", "INHIBITION": 22}
{"smiles": "Fc1cccc(C2CCCCN2Cc2nc(-c3cnccn3)no2)c1", "note": "(centres undefined)", "INHIBITION": -12.6}
{"smiles": "COC(=O)CNC(=O)c1cn(Cc2ccccc2F)nn1", "INHIBITION": 82.9}
{"smiles": "Cc1cccnc1NCCNC(=O)c1cnc(-c2ccccn2)nc1O", "INHIBITION": 92.1}
{"smiles": "O=C(CN1CCOC(Cn2cccn2)C1)NC(C1CC1)C1CC1", "note": "(centres undefined)", "INHIBITION": 58.2}
{"smiles": "Cc1cccc(CN2CCN(C(=O)c3cc(C4CC4)[nH]n3)CC2)c1", "INHIBITION": -24.2}
{"smiles": "O=C(c1cc2c([nH]c1=O)CCC2)N1CCCC1c1ccccc1", "note": "(centres undefined)", "INHIBITION": -19.7}
{"smiles": "Cc1cc(N2CCC(n3cc(CN4CCNCC4)nn3)CC2)ccn1", "INHIBITION": 49.9}
{"smiles": "Cc1cc(NC(=O)c2ccccc2Br)n(C)n1", "INHIBITION": 53.2}
{"smiles": "CNc1ccnc(N2C[C@@H](C)[C@](O)(C3CC3)C2)n1", "INHIBITION": 39.9}
{"smiles": "COc1ccc(S(=O)(=O)NCCCc2nnc3nc(C)cc(C)n23)cc1", "INHIBITION": 74.6}
{"smiles": "O=C(NCC(CO)Cc1ccc(Cl)cc1)c1ccncc1Cl", "note": "(centres undefined)", "INHIBITION": 5.21}
{"smiles": "COc1cc(CNC2CCCN(c3ncccn3)C2)cc2c1OCO2", "note": "(centres undefined)", "INHIBITION": -34.8}
{"smiles": "CC(C)c1noc(CN2CCC(C3CCCCCN3S(C)(=O)=O)CC2)n1", "note": "(centres undefined)", "INHIBITION": 34}
{"smiles": "CC(C)CNC(=O)CN1CCCC(c2ccc(C(=O)O)cc2)C1", "note": "(centres undefined)", "INHIBITION": 33}
{"smiles": "O=C(c1cc2c(s1)CCOC2)N1CCCC1Cn1cccn1", "note": "(centres undefined)", "INHIBITION": 8.64}
{"smiles": "CN(C)Cc1nc2c(o1)CN(C(=O)c1ccncc1F)C2", "INHIBITION": 24.9}
{"smiles": "c1cc2c(cc1Cn1cc(C3CCOC3)nn1)OCO2", "note": "(centres undefined)", "INHIBITION": 17.6}
{"smiles": "Cc1cccc(C)c1OCCC(=O)N1CCC(c2nncn2C)CC1", "INHIBITION": 55.9}
{"smiles": "O=C(Nc1ccccc1)[C@H]1C[C@H]2CN(S(=O)(=O)C3CC3)C[C@@H]1O2", "INHIBITION": 30.3}
{"smiles": "Cc1nc2ccccc2n1Cc1cc(C(=O)N(C)C2CCOCC2)no1", "INHIBITION": 37.3}
{"smiles": "FC(F)(F)c1ccc(-c2cc(NC3CCNCC3)nc3[nH]ccc23)nc1", "INHIBITION": 18.5}
{"smiles": "Cc1cc(C)n(-c2cncc(NCCNC(=O)C(C)(C)C)n2)n1", "INHIBITION": 34.9}
{"smiles": "Cc1ncsc1CN1CCC2(CC1)CC(=O)N(Cc1ccc(Cl)cc1)C2", "INHIBITION": -16}
